# Compound activity from PubChem BioAssay.
# TRb SRC2 PPI: inhibitors of human thyroid hormone receptor beta-SRC2 interaction; AID 1469; Potency, µM (top dose mostly 106 µM), hits mostly inhibitors; 280,000 compounds, 0.065% hits; TRbeta-SRC2 peptide binding, fluorescence polarization; receptor liganded with 1 µM T3; note: nearly all actives have a fitted effect of over 50% in size
# Target sequence (P10828 whole entry, looked up): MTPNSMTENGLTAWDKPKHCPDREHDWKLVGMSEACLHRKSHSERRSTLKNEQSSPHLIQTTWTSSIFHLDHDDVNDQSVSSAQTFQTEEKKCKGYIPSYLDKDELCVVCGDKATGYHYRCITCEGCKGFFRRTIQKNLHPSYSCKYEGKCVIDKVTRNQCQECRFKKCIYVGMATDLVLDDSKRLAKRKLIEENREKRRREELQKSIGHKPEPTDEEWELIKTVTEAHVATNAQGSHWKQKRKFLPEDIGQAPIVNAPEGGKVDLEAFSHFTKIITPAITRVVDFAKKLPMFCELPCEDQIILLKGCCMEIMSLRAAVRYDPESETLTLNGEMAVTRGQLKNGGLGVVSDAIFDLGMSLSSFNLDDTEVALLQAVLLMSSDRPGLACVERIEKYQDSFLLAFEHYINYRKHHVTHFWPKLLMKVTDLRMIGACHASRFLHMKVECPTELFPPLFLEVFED
#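 Decrease in fluorescence polarization of 20 nM Texas Red SRC2 coactivator peptide flagged inhibition of its binding to 0.6 uM TRb LBD; 1 uM T3 included, incubation 5 hr, ex 555/em 632 nm.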
# Tau fluor cs: counter-screen for tau fibril formation inhibitors; AID 1463; tau K18 P301L Alexa594 fluorescence, heparin fibrillization; Potency, µM (titrated, usually from 57.7 µM); 280,000 compounds, 0.93% hits; note: nearly all actives have a fitted effect of over 55% in size
#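 Human tau K18 P301L (15 uM unlabeled, 0.24 uM Alexa 594-labeled) in 100 mM sodium acetate pH 7 with 20 uM heparin, 6 hr at 37 C. ThT 30 uM added, 1 hr ambient; Alexa 594 FP and total fluorescence read at 555/632 nm.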
# TR SRC2 fluor cs: counter-screen for TRb-SRC2 inhibitors: fluorescence interference; TRb/SRC2 Texas Red total fluorescence interference; Potency, µM (top dose mostly 106 µM); 280,000 compounds, 0.29% hits; active = well fitted curve in either direction with a large enough effect; inconclusive = small, poorly fitted or top-dose-only effect
#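 Flags fluorescent or light-absorbing compounds by total fluorescence, S + 2P, at 555 nm excitation and 632 nm emission. Mixture: 20 nM Texas Red SRC2 peptide, 0.6 uM human TRb LBD, 1 uM T3, 5% DMSO; compound exposure 5 h at ambient temperature.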
# Tau fibril FP: blocks human tau fibril formation measured by polarization; P10636; K18 P301L tau heparin fibrillization, Alexa594 FP, 6 h; Potency, µM (doses to about 57.7 µM), hits mostly inhibitors; 280,000 compounds, 0.39% hits; AID 1468; note: nearly all actives have a fitted effect of over 55% in size
# Target sequence (P10636 561-689 P618L limits assumed): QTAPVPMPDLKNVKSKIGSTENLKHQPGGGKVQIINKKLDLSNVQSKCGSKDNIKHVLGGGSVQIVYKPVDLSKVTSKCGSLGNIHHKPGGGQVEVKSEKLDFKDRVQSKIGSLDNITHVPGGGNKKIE
#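 FP of Alexa 594-tau after heparin (20 uM) induction. Substrate: human K18 P301L, 15 uM unlabeled, 0.24 uM labeled. Buffer 100 mM sodium acetate pH 7. 6 hr, 37 C.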
# Tau fibril ThT: blocks human tau fibril formation measured by thioflavin T | 270,000 compounds, 2.1% hits | recombinant tau K18 P301L (four-repeat tau fragment), heparin-induced fibrillization, ThT fluorescence | AID 1460 | Potency, µM (doses to about 57.4 µM), actives largely listed as inhibitors | P10636; note: nearly all actives have a fitted effect of over 55% in size
#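 Heparin-induced fibrillization of the P301L-mutant K18 repeat-domain fragment of human tau was followed by ThT binding in quantitative high-throughput format.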
# A number is an active result; – = inactive; ? = inconclusive; · = not tested or not shown; [ ] = remark or other dose. A selection: hits, their analogues and other compounds. The true share with any hit is near 3%. Unless noted, calls come from the whole dose curve; as a rule, active = well fitted curve in the direction sought with a large enough effect; inconclusive = small, poorly fitted or top-dose-only effect, or another doubt; inactive = no such curve, though single readings can be large; an effect the other way counts as inactive or inconclusive.
SMILES,TRb SRC2 PPI,Tau fluor cs,TR SRC2 fluor cs,Tau fibril FP,Tau fibril ThT
O=c1[nH]c(=O)c2nnc(N/N=C\c3ccc(O)cc3)nc2[nH]1,–,–,–,–,4µM
CCCCOc1ccc(C(=O)Nc2ccc(N3CCN(C(C)=O)CC3)cc2)cc1,–,–,–,?,?
BrC1CCC(Br)C(Br)CCC(Br)C(Br)CCC1Br (stereo unspecified),–,·,–,·,·
COc1cc2c3c(c1)c(N=NC(N)=S)c(O)n3C(C)(C)C=C2C,–,?,–,–,?
CCCc1nn2c(N)c(/C=C3\C=Nc4ccccc43)c(=O)nc2s1,–,?,–,–,8.9µM
CC(C)NC(=O)Cn1nnc(-c2ccc(Cl)cc2)n1,–,?,–,?,25.1µM
COc1ccc(NC2=NC(=S)N(c3ccccc3C)C23CCCCC3)cc1,–,–,–,–,–
CC(=O)c1c(C)[nH]c(C2=NNC(=NC(C)(C)C)SC2)c1C,–,–,–,?,?
CCOc1ccc(-c2cc(CCCC(=O)NCCc3ccc(SC)cc3)no2)cc1,–,–,–,–,?
Cc1nn(Cc2ccccc2)c(C)c1/C=N/NC(=O)CNc1cccc(C(F)(F)F)c1,–,?,–,–,–
CN(C)c1ccc(C(=O)OCC(=O)N2CCOCC2)cc1,–,–,–,–,–
CC1=NN(c2ccccc2)C(=O)/C1=C\c1c(C)[nH]n(-c2ccccc2)c1=O,–,–,–,–,?
CCC(C)Nc1nc(N)c([N+](=O)[O-])c(Nc2cc(OC)ccc2OC)n1 (stereo unspecified),–,18µM[quencher],–,–,16µM
N#Cc1c(N)nc2c(c1N)CC(CO)O2 (stereo unspecified),–,–,–,–,–
COC(=O)Cc1[nH]nc2c1C(c1c[nH]c3ccccc13)C(C#N)=C(N)O2 (stereo unspecified),–,?,–,–,25.1µM
O=C(/C(=N/N=C/c1ccc(O)c(O)c1)c1ccccc1)c1ccccc1,–,12.6µM[quencher],–,–,?
O=C1Nc2ccc3sc4ccccc4c3c2C1=O,–,?,–,–,4.5µM
CCC(C)c1ccc(C2C3=C(Nc4nc(N)[nH]c(=O)c42)c2ccccc2C3=O)cc1 (stereo unspecified),–,?,–,–,?
O=C(NCCC1=CCCCC1)C1CCN(C(=O)N2CCOc3ccccc32)CC1,–,2.8µM[quencher],?,?,–
O=C(COc1ncnc2ccc(Br)cc12)Nc1ccc(N2CCOCC2)cc1,–,–,–,–,–
O=C(Nc1nnc(COc2ccccc2F)s1)Nc1ccccc1F,–,?,–,14µM,·
COc1ccccc1CC(=O)Nc1ccc2nc(N3CCC(C)CC3)cc(C)c2c1,–,?,–,–,–
O=C(CNc1cccc(C(F)(F)F)c1)N/N=C/c1cn(-c2ccccc2)nc1-c1ccccc1,–,?,–,8.9µM,–
CC1=CC(=C(C#N)c2nc3ccccc3s2)C=C(C)N1Cc1ccco1,–,3.98µM[quencher],–,?,–
CCCCc1ccc(-n2nc3cc(C)c(NC(=O)Cc4ccccc4)cc3n2)cc1,–,39.8µM[quencher],–,?,31.6µM
SMILES,TRb SRC2 PPI,Tau fluor cs,TR SRC2 fluor cs,Tau fibril FP,Tau fibril ThT
CC(=O)Nc1ccc(N2CCCC2)cc1,–,?,–,?,28.2µM
CCOC(=O)c1c(S(=O)(=O)N2CCC(C(=O)N3CCN(c4cc(C)ccc4C)CC3)CC2)c(C)n(C)c1C,–,–,–,–,–
Brc1ccc2nc(SCCOc3ccccc3)[nH]c2c1,–,14.1µM[quencher],–,28.2µM,?
CCCCCCCCCCCCC/C=C/[C@@H](O)[C@H](CO)NC(=O)CCCCC,–,·,?,·,·
COc1cc(/C=C/c2ccc3c(Br)cc(Br)c(O)c3n2)ccc1O,–,5µM[quencher],–,–,3.5µM
O=C(OC1CCCCC1)c1ccc2c(c1)C1C=CCC1C(C(=O)O)N2 (stereo unspecified),–,–,?,–,?
CN(C)c1ccc(N/C=C/C(=O)c2ccco2)cc1,–,?,–,?,2µM
Nc1cc(C(=O)O)c(N)c2c1C(=O)c1ccccc1C2=O,39.8µM,?,44.7µM[fluorescent],20µM,4.47µM
Cc1cccc(-n2ncc3c(Nc4ccc(Oc5ccc(Cl)cc5)cc4)ncnc32)c1,–,4µM[quencher],–,13µM,–
COC(=O)C1=C(C)Nc2sc(C(N)=O)c(N)c2C1c1ccncc1 (stereo unspecified),–,–,–,–,–
O=C(NCc1cccs1)C1CCN(C(=O)N2CCOc3ccccc32)CC1,–,?,0.56µM[quencher],–,–
COc1cc(/C=C2\COC/C(=C\c3cc(OC)c(OC)c(OC)c3)C2=O)cc(OC)c1OC,–,–,–,?,8.9µM
COc1ccc(OC)c(Nc2nc(-c3sc(NC(=O)c4ccccc4)nc3C)cs2)c1,–,?,–,–,?
COc1cc(/C=N/N=C(/N)c2nonc2N)cc(Br)c1OCc1cccc(C)c1,–,?,–,28µM,?
CCOc1ccc(CCNC(=O)CCSCc2ccc(Cl)cc2)cc1OCC,–,–,–,–,–
CC(=O)Cn1cnc2c(sc3nc(C)cc(C)c32)c1=O,–,–,–,–,–
COc1ccc(C2/C=C\CN(C(=O)C3CCCC3)C(C)C(=O)N2Cc2ccc(F)cc2)cc1 (stereo unspecified),–,·,–,·,·
CC1=C(C(=O)Nc2ccccc2)C(c2ccc(C)o2)n2c(s/c(=C\c3ccco3)c2=O)=N1 (stereo unspecified),–,?,–,?,13µM
COc1ccc(CCn2c(N)c(C(=O)NCc3ccco3)c3nc4ccccc4nc32)cc1,–,?,–,?,?
COc1ccc(Br)cc1CNc1ccc(O)cc1,8.9µM,?,?,25µM,13µM
Cc1ccc(NCC(=O)c2ccc([N+](=O)[O-])cc2)cc1,–,?,–,?,18µM
CCOc1ccccc1CNC(=O)c1ccc(CS(=O)Cc2cccc(Cl)c2)o1 (stereo unspecified),–,–,–,–,–
COc1cc(C2C(C#N)=C(C)NC3=C2C(=O)c2ccccc23)cc(OC)c1OC (stereo unspecified),–,–,–,–,?
